SUMO HTRF inh: inhibitors of in vitro SUMOylation cascade, primary screen, biochemical, HTRF, uHTS. HTRF SUMOylation assay, SAE1/SAE2 + UBC9. SUMO-conjugating enzyme UBC9 (Homo sapiens), P63279. inhibition, % at 35 µM. 290,000 compounds, 0.36% hits; in the data active means inhibition above about 50%, passing the limit was not always enough
Target sequence (P63279 whole entry, looked up): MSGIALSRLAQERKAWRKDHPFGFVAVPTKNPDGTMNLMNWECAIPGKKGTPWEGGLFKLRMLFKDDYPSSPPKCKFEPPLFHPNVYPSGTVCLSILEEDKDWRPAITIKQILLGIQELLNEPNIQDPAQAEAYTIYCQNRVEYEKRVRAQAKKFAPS
S1P4 ag: S1P4 receptor agonists, primary screen, cell-based | Sphingosine 1-phosphate receptor 4 (Homo sapiens), O95977 | S1P4-expressing cell line, agonist reporter assay | activation, % at 4.98 µM | 220,000 compounds, 0.35% hits; in the data active means activation above about 11%;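 further: 0% = DMSO vehicle and 100% = reference agonist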
S1P3 antagonist: S1P3 receptor antagonists, primary screen, cell-based. Sphingosine 1-phosphate receptor 3 (Homo sapiens), Q99500. inhibition, % at 4.98 µM. AID 485, 2006. 170,000 compounds, 0.27% hits. CHO S1P3 NFAT-BLA reporter, FRET fluorescence, antagonist mode;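 active means inhibition above the plate cutoff, the mean inhibition of test wells on that plate plus 3 SD, cut at about 28% in these data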;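 further: cells challenged with S1P at its EC80 of 0.8 µM; blue over green emission ratio from cleaved BLA substrate after 4 h stimulation; 0% = S1P-stimulated wells and 100% = unstimulated DMSO-only wells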
Target sequence (Q99500 whole entry, looked up): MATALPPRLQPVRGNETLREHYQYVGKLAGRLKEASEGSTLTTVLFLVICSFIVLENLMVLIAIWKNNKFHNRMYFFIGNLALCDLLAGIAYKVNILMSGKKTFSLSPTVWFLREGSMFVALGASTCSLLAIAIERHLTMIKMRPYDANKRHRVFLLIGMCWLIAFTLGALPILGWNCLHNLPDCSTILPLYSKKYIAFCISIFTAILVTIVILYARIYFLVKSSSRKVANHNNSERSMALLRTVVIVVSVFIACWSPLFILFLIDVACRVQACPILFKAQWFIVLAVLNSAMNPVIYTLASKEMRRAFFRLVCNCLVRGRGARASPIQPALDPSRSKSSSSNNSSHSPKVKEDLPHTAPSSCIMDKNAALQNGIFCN
p97 ATPase inh: inhibitors of human p97 ATPase, primary screen, biochemical; Transitional endoplasmic reticulum ATPase (Homo sapiens), P55072; recombinant p97 ATPase, Kinase-Glo ATP luminescence, 3 h; inhibition, % at 8 µM; 220,000 compounds, 0.42% hits; in the data active means inhibition above about 15%;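 further: 0% = DMSO vehicle and 100% = wells lacking enzyme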
S1P4 antagonist: S1P4 receptor antagonists, primary screen, cell-based; inhibition, % at 4.98 µM; AID 1510, 2009; Sphingosine 1-phosphate receptor 4 (Homo sapiens), O95977; 220,000 compounds, 0.26% hits; S1P4-expressing cells, antagonist mode, reporter read-out; in the data active means inhibition above about 29%;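 further: 0% = wells stimulated with agonist and 100% = vehicle wells without agonist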
DTT redox prof: compounds producing H2O2 with reducing agent – biochemical, NIH compound library profiling, artefact control for MLSCN library redox annotation, primary screen. activation, % at 10 µM. 200,000 compounds, 0.03% hits. DTT-dependent redox cycling H2O2, phenol red/HRP absorbance; 100% = 100 µM peroxide control, 0% = buffer;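 active means activation of at least 50% relative to the plate's high and low controls in the primary single-dose screen; inactive means activation below 50%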;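 further: compound incubated with DTT at 0.8 mM final as the reducing agent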
p97 inh conf: p97 ATPase inhibitors, retest, confirmation, biochemical; inhibition, % at 8 µM; shares compounds with p97 ATPase inh; recombinant p97 ATPase, Kinase-Glo ATP luminescence; 760 compounds, 44% hits;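 active means percent inhibition of p97 ATPase above a set limit, the primary screen's mean plus 3 SD, cut at about 15% in these data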;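 further: 0% = DMSO wells and 100% = wells lacking p97 protein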
* hit, by the source's call; · = no result given. In the library only some 1.1% were active in any assay of this set; here they are far more common.

SMILES	SUMO HTRF inh	S1P4 ag	S1P3 antagonist	p97 ATPase inh	S1P4 antagonist	DTT redox prof	p97 inh conf
CC1=NN(Cc2ccccc2)C(=O)C1C(c1ccccc1)C(C#N)C#N (configuration not stated)	-8	0	·	1	-3	2	·
COc1cccc2cc(C(=O)c3ccc([N+](=O)[O-])cc3)oc12	-5	-1	-9	-2	-12	0	·
Cc1cc(N)c2cc(NC(=O)/C=C/c3ccccc3Cl)ccc2n1	5	0	-7	24*	-6	·	23*
N=C1/C(=C\c2coc3ccccc3c2=O)C(=O)N=C2SC(c3ccncc3)=NN12	26	0	-5	32*	-11	·	44*
COc1cc(C(=S)N2CCCC2)ccc1OCc1ccccc1	11	·	·	·	·	·	·
NC(=S)NNc1cccc2cccnc12	92*	0	-1	16*	-3	0	11
Oc1c(Cl)cc(Cl)cc1CNc1nc2ccccc2[nH]1	0	·	·	·	·	·	·
COCCN(CCOC)c1ncnc2c1cnn2-c1ccc(Cl)cc1	16	-1	·	-8	5	-1	·
CCCCn1[nH]c(-c2ccccc2)cc1=O	80*	0	16	21*	-1	-1	6
O=C(O)c1cccc(Nc2ncnc3ccc(Br)cc23)c1	24	1	7	17*	-8	·	21*
CN(C)/C=C/c1c([N+](=O)[O-])c2ccc(O)cc2n1-c1ccccc1	13	1	-11	26*	7	·	12
COC(=O)c1cc(OC)nc2ccc(Br)cc12	11	-1	-2	3	2	·	·
O=C(Nc1ccc(Cl)cc1)Nc1ccccc1Sc1ncc([N+](=O)[O-])s1	-29	1	2	11	13	·	·
CCCn1nc([N+](=O)[O-])c(C(C#N)c2nc3ccccc3s2)c(Cl)c1=O (configuration not stated)	21	-1	·	17*	17	0	21*
Cc1c(NC(=O)C(C)OC(=O)/C=C/c2ccc3c(c2)OCO3)c(=O)n(-c2ccccc2)n1C (configuration not stated)	7	1	-22	3	1	-1	·
COC(=O)c1c(C)n(-c2ccccc2)c2ccc(O)cc12	27	0	38	2	-10	3	·
N#Cc1cc2ccc(N3CCOCC3)cc2cc1C#N	89	0	17	15*	-15	1	19*
COc1ccc(CCn2nnnc2C(c2ccc(C)cc2)N2CCN(C)CC2)cc1OC (configuration not stated)	-11	1	-33	-2	15	-3	·
COc1cc(-c2nnc(SCC(=O)NC3CCS(=O)(=O)C3)o2)cc(OC)c1OC (configuration not stated)	9	0	4	4	-1	-1	·
Cn1c(-c2ccccc2)c(C(=O)CCl)c2ccccc21	4	1	4	34*	15	-2	34*
Cc1ccc(S(=O)(=O)Nc2nonc2C)cc1	14	1	-37	5	-21	0	·
Cn1c2ccccc2c(=O)c2c(=O)n(Cc3ccco3)c(-c3ccc(F)cc3)nc21	31	-1	11	46*	18	·	17*
CN(C)CCn1c(SCc2ccccc2C#N)nc2c(sc3ccccc32)c1=O	16	·	·	·	·	·	·
CC(=O)Nc1cccc(-c2cn3ccc(C)cc3n2)c1	8	1	-4	17*	-15	1	21*
COCC(C)N1C(=O)Cc2c1nc(N)c1c(N)nc(N3CCN(c4ccccc4F)CC3)c(C#N)c21 (configuration not stated)	97	-1	-4	9	-17	-1	·
SMILES	SUMO HTRF inh	S1P4 ag	S1P3 antagonist	p97 ATPase inh	S1P4 antagonist	DTT redox prof	p97 inh conf
N=C1/C(=C\c2coc3ccc(O)cc3c2=O)C(=O)N=C2SC=CN12	32	0	5	28*	0	·	24*
COc1ccc(-c2cc(=O)oc3cc(OCC(=O)NCc4ccccn4)ccc23)cc1	30	·	·	·	·	·	·
Cc1nc2ccccc2n1CC(=O)NCCN1CCCC1	10	-1	-15	35*	-22	1	7
Nn1cnnc1N/N=C/c1cccc(Cl)c1Cl	-10	·	·	·	·	·	·
COC(=O)c1ccc(C(=O)OC)c(NC(=O)CSCc2ccccc2Br)c1	6	-2	·	3	-9	3	·
CCOC(=O)C1=C(C)N=C2SC(C)C(=O)N2C1c1ccc(OCC)c(OCC)c1 (configuration not stated)	-17	-2	-13	6	-5	-5	·
COc1ccccc1NC(=O)Nc1nnc(-c2ccco2)s1	-4	1	·	6	2	-4	·
CC(=O)Nc1cccc(NC(=O)CSc2nccn2Cc2ccccc2)c1	16	·	·	·	·	·	·
O=C1CS/C(=C/C(=O)c2cccc(Cl)c2)N1	8	1	-16	0	-14	-2	·
Cc1[nH]c2ccccc2c1/C=N/NC(=O)c1cc(-c2cccs2)[nH]n1	-7	-1	6	16*	-9	0	32*
CN=C(Nc1cc(C)nn1CCC#N)c1ccccc1	15	0	-18	0	4	2	·
O=C1/C(=C/c2c[nH]c3ccccc23)CCC/C1=C\c1c[nH]c2ccccc12	6	1	5	29*	-13	0	23*
Oc1ccc(Cl)cc1/C=C/c1ccc2cccc(O)c2n1	-4	3	-13	31*	6	1	22*
COc1ccccc1C(=O)N1C(CC(=O)Nc2ccc(C)c(C)c2)C(=O)NC2CCCCC21 (configuration not stated)	7	·	·	·	·	·	·
CCN(CC(=O)NCc1ccc(Cl)cc1)C(=O)c1ccc(S(=O)(=O)N(C)C)cc1	9	2	-10	2	-12	-1	·
C/C(=N\NC(=O)Cc1cccn1C)c1ccco1	16	0	-15	5	8	·	·
CC(=O)c1cccc(NC(=O)Cc2cccs2)c1	15	2	12	0	-16	-3	·
C/C(=N\NC(=O)c1ccc(NS(=O)(=O)c2cccs2)cc1)c1ccc(O)cc1O	22	-2	0	20*	6	·	20*
CC(=O)NNc1cc(N2CCOCC2)nc(N2CCOCC2)n1	30	0	-4	1	-12	-2	·
CC(=O)Nc1cccc(-c2nc3ccc(NC(C)=O)cc3s2)c1	8	0	-11	16*	11	0	8
Cc1ccc(S(=O)(=O)N2CCC(=O)N(C(COCc3cccc(C(F)(F)F)c3)C(C)C)CC2)cc1 (configuration not stated)	7	-1	-6	-4	-2	2	·
COC(=O)c1c(NC(=O)/C=C/C(=O)O)sc(Cc2ccccc2)c1C	19	1	1	15*	-27	0	23*

Bioassay records from PubChem.
